An excerpt weighted towards active compounds, which were near 7.3% of everything screened.
HCMV antiviral: inhibitors of human cytomegalovirus; HFF cells, HCMV-luciferase reporter, 72 h; stronger effect = lower value; activity change, negative = inhibition, % at 57.5 µM; 410,000 compounds, 4.5% hits; in the data active = activity change below about -60%; inconclusive = no clear call, values can overlap the other calls; inactive = above about -39%
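Two compound doses tested in HFFs infected with HCMV-luciferase, MOI 1 PFU/cell, 72 h at 37C. Lysate luminescence read with OneGlo; data normalized against buffer-only and 10uM Salinomycin inhibitor controls.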
HCV inh: blocks hepatitis C virus. Potency, µM (top dose mostly 41.8 µM), most hits filed as inhibitors. Huh7.5.1 HCVcc-Cre infection, luciferase reporter, 44 h. 340,000 compounds, 3.4% hits. AID 651820; active = well fitted inhibition curve with a large enough effect; inconclusive = small, poorly fitted or top-dose-only effect, or another doubt; inactive = no such curve, though single readings can be large or run the other way
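Compounds are dispensed onto cells plated 4 h earlier at 1,000 per well, with HCVcc-Cre virus (about 0.5 moi) added next. Following 44 h of culture, luminescent signal is measured for 15 sec after 15 min with substrate at room temperature.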
VACV Venus inh: inhibitors of vaccinia virus (Venus reporter) | 330,000 compounds, 0.46% hits | Vaccinia virus Venus reporter expression, fluorescence | Potency, µM (titrated, usually from 36.5 µM), usual class: inhibitors; calls by dose curve; tested in A549 cells; also: nearly all actives have a fitted effect of over 30% in size
FMDV antiviral: antivirals against foot and mouth disease virus. FMDV antiviral cell-based qHTS. Potency, µM (doses to about 57.9 µM), most hits filed as inhibitors. 410,000 compounds, 1.2% hits; calls by dose curve; tested in HEK293T cells; also: read-out not given here; nearly all actives have a fitted effect of over 45% in size
VACV mCherry inh: inhibitors of vaccinia virus infection (mCherry reporter signal); 310,000 compounds, 0.63% hits; Vaccinia virus mCherry reporter infection, fluorescence; AID 720579; Potency, µM (doses to about 36.5 µM), hits mostly inhibitors; calls by dose curve; tested in A549 cells; also: nearly all actives have a fitted effect of over 35% in size
Hits are given with their value; i = inactive; ? = inconclusive; nt = not tested or not shown; [ ] = dose if it differs, or a comment.

SMILES | HCMV antiviral | HCV inh | VACV Venus inh | FMDV antiviral | VACV mCherry inh
COc1cccc(OC)c1C1=CC(=O)C[C@H](c2ccc3c(c2)OCO3)C1 | i | ? | i | i | ?
CC1=C(c2ccc(C(C)C)cc2)S(=O)(=O)NC1=NCCCN1CCN(c2ccccc2F)CC1 | i | nt | i | i | i
Cc1cccc(C)c1NC(=O)c1oc2ccc3c(c2c1C)C(=O)CC(C)(C)O3 | i | nt | i | i | i
O=C(Nc1ccc2nc(C3CC3)n(Cc3ccc(F)cc3)c(=O)c2c1)c1ccco1 | -69 | 22µM | ? | i | ?
CCOC(=O)[C@]12CCC=C1N(Cc1ccccc1)C(=O)[C@H](CC(=O)NCc1ccc(OC)c(OC)c1)C2 | i | nt | i | i | i
Cc1oc(-c2cccc(Cl)c2)nc1CN1CCC(C(=O)NCCCN2CC(C)CC(C)C2)CC1 (stereo unspecified) | nt | 1.12µM | nt | i | nt
O=C(c1noc2c1CCCCC2)N1CCN(c2cccc(C(F)(F)F)c2)CC1 | -78 | nt | i | i | i
COc1cc(/C=C2\SC(=S)N(CCC(=O)Nc3cccc(O)c3)C2=O)cc(OC)c1OC | i | ? | i | 20µM | i
O=C(CCCCn1c(=O)[nH]c2ccsc2c1=O)N1CCN(c2cccc(Cl)c2)CC1 | -69 | nt | i | ? | ?
CCSc1ncc(Cl)c(C(=O)Nc2sc3c(c2C(=O)OC)CCCC3)n1 | nt | nt | i | nt | i
CN1CCN(C(=O)/C=C/c2ccc([N+](=O)[O-])o2)CC1 | -101 | ? | ? | i | i
O=C(NCc1cccs1)c1ccc2c(c1)N(Cc1ccccc1Cl)C(=O)c1ccccc1S2 | i | nt | i | i | i
C[C@@H]1CN(Cc2ccc3c(c2)CN(Cc2cccn2-c2ccccn2)CCO3)C[C@H](C)O1 | nt | nt | i | i | i
O=C(c1cc2cc3ccc(Cl)cc3nc2o1)N1CCN(c2cccc(Cl)c2)CC1 | i | nt | i | i | i
Cc1c(C(=O)NCc2ccccc2)oc2ccc(S(=O)(=O)N3CCCC3)cc12 | i | i | ? | ? | i
COc1ccccc1CN1C(=O)C(C)ON=C1c1ccccc1F (stereo unspecified) | -80 | nt | i | i | i
COC(=O)c1ccccc1-c1cc(C)cc2c1OC(CNC(=O)c1occc1C)C2 (stereo unspecified) | nt | nt | i | i | i
Cc1cccc(NC(c2cccc(Cl)c2)c2ccc3cccnc3c2O)n1 (stereo unspecified) | -98 | nt | ? | i | ?
CCOC(=O)COc1ccc(C2C(C(=O)OC)=C(C)NC3=C2C(=O)c2ccccc23)cc1Cl (stereo unspecified) | -101.8 | nt | i | i | i
Cc1ccccc1OCC(=O)Nc1ccc(C(=O)Nc2ccccc2C(=O)O)cc1 | -69.9 | i | i | i | i
COc1ccc(Nc2c3c(nc4ccc(NC(=O)/C=C/c5cccc(OC)c5OC)cc24)CCCC3)cc1OC | -97 | nt | ? | ? | ?
Cc1ccc(Nc2nc(NCc3ccco3)nc3nccnc23)c(C)c1 | nt | nt | i | nt | i
Cc1cc(C)n(CC(=O)NNC(=O)CCCOc2ccc(Cl)cc2C)n1 | -61 | i | i | i | i
COc1ccc(NC(=O)CS(=O)(=O)Cc2nc(-c3ccc(C)cc3)oc2C)cc1 | i | i | i | i | i
CCOc1cc(CNCCc2c[nH]c3ccccc23)cc(Cl)c1OCC(N)=O | i | ? | nt | i | nt
SMILES | HCMV antiviral | HCV inh | VACV Venus inh | FMDV antiviral | VACV mCherry inh
COc1cccc(CNC(=O)CSc2n[nH]c(-c3ccccc3Cl)n2)c1 | i | nt | i | i | i
O=C(N/N=C/c1ccco1)c1cc(-c2cccc(Br)c2)nc2ccccc12 | -63 | ? | i | i | ?
O=[N+]([O-])c1ccc(/C=N/N=C/c2ccc([N+](=O)[O-])o2)o1 | -100 | 4.5µM | i | ? | i
CC(C)CNC(=O)COC(=O)c1c2c(nc3ccccc13)/C(=C/c1cccs1)CC2 | i | ? | ? | i | ?
CCC(=O)N1CCN(c2ccc(NC(=O)COc3ccccc3[N+](=O)[O-])cc2)CC1 | i | 11.2µM | nt | 28.2µM | nt
COc1ccc(N(CC(C)C)S(=O)(=O)c2nnc(NC(=O)c3cccs3)s2)cc1 | i | nt | i | i | i
N[C@@H](CCS(=O)O)C(=O)O | nt | nt | i | i | i
COc1ccc(NC(=O)c2ccco2)cc1NC(=O)COc1ccccc1Cl | i | nt | i[7.34 µM] | ? | i[7.34 µM]
CC1CCC(C(C)C)C(OC(=O)Cn2c(-c3ccc(F)cc3)[n+](C)c3ccccc32)C1 (stereo unspecified) | -102 | 10µM | ? | ? | ?
CCN(C[C@H]1N[C@@](Cc2ccccc2)(C(=O)OC)[C@H]2C(=O)N(Cc3ccccc3)C(=O)[C@@H]12)C(=O)Nc1ccc(C)cc1 | i | ? | ? | i | ?
COc1ccc2c3c([nH]c2c1)[C@@H](CO)N(Cc1ccccc1)CC31CN(C(=O)Cc2ccccc2)C1 | i | nt | nt | nt | nt
O=C(Nc1ccc(Br)cc1)c1cc(S(=O)(=O)N2CCc3ccccc32)ccc1F | i | nt | i | i | i
COc1cc(N)c(NC(=O)/C=C/c2nc3cc(OC)c(OC)cc3[nH]2)cc1OC | nt | nt | i | nt | i
CCOCCCn1c(=S)[nH]c2cc(C(=O)NCCN(CC)CC)ccc2c1=O | i | 12.6µM | nt | i | nt
CCCCc1nc(Cl)c(C#N)c2c1CSC(C)(C)C2 | i | ? | nt | ? | nt
CCNC(=O)C1CCCN(C(=O)c2ccc(OC)c(OC)c2)CC1 (stereo unspecified) | i | nt | i | i | i
O=c1[nH]c(CN2CCN(c3ccccc3O)CC2)nc2scc(-c3ccccc3Cl)c12 | i | 13µM | i[7.34 µM] | ? | ?
CC(=O)NC(Cc1ccc(O)cc1)C(=O)O (stereo unspecified) | i | nt | nt | nt | nt
Nc1c(C(=O)Nc2ccccc2Cl)nnn1Cc1cccc(Cl)c1 | i | nt | i | i | i
Cc1nn(CC(=O)Nc2ccc(C(C)C)cc2)c(=O)c2c(C)n(-c3ccc(Cl)cc3)nc12 | i | nt | i | ? | i
O=C(NCc1cccc(F)c1)c1cccc(OC2CCN(C(=O)C3CC3)CC2)c1 | ? | nt | ? | 28.2µM | i
O=C1CCNc2cc3ccccc3cc21 | nt | i | ? | i | 22.4µM
CCN(CCNCC(O)COCc1ccc(Cl)cc1)c1cccc(C)c1 (stereo unspecified) | i | 16µM | i | ? | ?
COC(=O)c1ccc(OCC2c3cc(OC)c(OC)cc3CCN2C(=O)Cc2ccc(OC)cc2)cc1 (stereo unspecified) | i | nt | i | ? | i
Cc1ccc(C(=O)NS(=O)(=O)c2ccccc2)cc1 | i | 3.2µM | i | i | i
SMILES | HCMV antiviral | HCV inh | VACV Venus inh | FMDV antiviral | VACV mCherry inh
COc1ccc(S(=O)(=O)c2c(Nc3c(C)cccc3C)sc(C(=O)c3ccc(F)cc3)c2N)cc1 | ? | nt | i | i | i
CCOC(=O)c1ccc(NC(=O)C2CCN(C(=O)N3CC(C)Oc4ccc(C)cc43)CC2)cc1 (stereo unspecified) | i | nt | i | i | i
CCc1nnc(NC(=O)CSc2nnc(-c3ccccc3NC(=O)c3ccccc3)o2)s1 | i | 11µM | i | nt | i
O=C(CCCN1C(=O)/C(=C/c2cccs2)SC1=S)Nc1cccc(O)c1 | -100 | ? | ? | i | i
O=C(Nc1cccc(F)c1)N(Cc1ccc(Cl)cc1)CC(O)C(F)(F)F (stereo unspecified) | ? | 11.2µM | ? | i | ?
COc1cccc(NC(=O)CSCc2cc(=O)c3ccc(C)c(C)c3[nH]2)c1 | i | nt | i | i | i
Cc1cc(C(C)(C)C)oc1C(=O)N(CC(=O)NC1CCCC1)Cc1ccccc1 | i | i | i | nt | i
N#Cc1ccc(C23OCCN2CCn2nc4ccccc4c23)cc1 (stereo unspecified) | i | 4µM | i | i | i
